# Bioassay records (PubChem)
# Hits are enriched below; roughly 2.2% of the tested compounds scored in any of these assays.
# NPR1 activator – GC-A (human) enzyme activation; P16066; HEK293 GC-A cells, cGMP TR-FRET, EC30 ANP; 0% at EC30 ANP, 100% saturating ANP; activation, % at 10 µM; actives 0.14% (n = 370,000); AID 1671463; in the data active = activation above about 40%
# GC-B act – GC-B (human) receptor activation. activation, % at 10 µM. HEK293-GC-B cells, CNP EC30, cGMP TR-FRET; 0% at EC30 CNP, 100% saturating CNP. actives 0.11% (n = 370,000);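 active = activation at 10 µM reaching about 35% in either raw or pattern-adjusted values, limit read from the data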
# ADAM17 inh – inhibitors of human ADAM17; P78536; recombinant ADAM17, EDANS/DABCYL FRET peptide cleavage; inhibition, % at 6.95 µM; actives 0.83% (n = 370,000);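 active = inhibition above the mean of compounds lying between control limits plus 3 SD, set per campaign, cut at about 8.5% in these data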;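 also: 0% = DMSO-only wells as the low control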
# Target sequence (P78536 215-824 limits assumed): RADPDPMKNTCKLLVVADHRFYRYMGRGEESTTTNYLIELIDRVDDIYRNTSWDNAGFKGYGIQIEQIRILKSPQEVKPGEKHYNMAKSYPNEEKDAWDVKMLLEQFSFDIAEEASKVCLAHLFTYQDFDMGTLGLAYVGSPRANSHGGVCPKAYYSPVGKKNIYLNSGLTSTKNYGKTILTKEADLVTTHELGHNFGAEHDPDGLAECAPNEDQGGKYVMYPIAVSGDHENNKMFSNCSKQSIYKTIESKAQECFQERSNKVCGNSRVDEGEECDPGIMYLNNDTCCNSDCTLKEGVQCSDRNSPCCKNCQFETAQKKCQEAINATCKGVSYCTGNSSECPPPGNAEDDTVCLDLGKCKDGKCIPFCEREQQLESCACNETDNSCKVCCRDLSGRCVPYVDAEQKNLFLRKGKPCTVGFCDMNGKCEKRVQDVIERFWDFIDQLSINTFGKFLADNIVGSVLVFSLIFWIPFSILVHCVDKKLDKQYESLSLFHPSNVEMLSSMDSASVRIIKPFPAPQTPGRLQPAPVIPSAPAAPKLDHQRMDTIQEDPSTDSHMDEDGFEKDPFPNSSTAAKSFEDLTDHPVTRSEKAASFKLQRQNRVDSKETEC
# ADAM10 inh – ADAM10 inhibition, QFRET primary screen | actives 0.62% (n = 370,000) | inhibition, % at 7 µM | O14672 | AID 720582 | recombinant ADAM10, EDANS/DABCYL FRET peptide cleavage, 3 h;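 active = inhibition above a per-campaign cutoff equal to the mean of compounds falling between control-based bounds plus 3 SD, cut at about 20% in these data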;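 also: 0% = DMSO wells while the 100% control is not disclosed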
# KLK7 zymogen act – proKLK7 (human) activation, primary screen; AID 652039; actives 0.9% (n = 370,000); purified proKLK7, EDANS-DABCYL substrate fluorescence; 100% is mature enzyme control, 0% vehicle; activation, % at 7 µM; P49862;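 active = activation above the mean of all tested compounds plus 3 SD, computed per campaign excluding outliers beyond control limits, cut at about 13% in these data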
# The depositor's hits bear a star; . = no result shown; ! = a repeat was not active.
SMILES,NPR1 activator,GC-B act,ADAM17 inh,ADAM10 inh,KLK7 zymogen act
COc1cc(NC(=O)c2cccs2)c(OC)cc1NC(=O)CCC(=O)Nc1ccc2ncccc2c1,-2,2,-8,-22,68*
C=CCOc1ccc(/C=C2/C(=O)ON=C2C)cc1OC,41*,23,-3,2,-1
COc1ccc(C2=NN(C(N)=S)C(c3ccco3)C2)cc1 (configuration not stated),5,0,-2,-14,1
O=C(Nc1ccc(F)cc1)c1nc(S(=O)(=O)Cc2ccccc2)ncc1Cl,42*,14,-2,-1,1
Cc1ccc(NC(=O)c2cc(S(=O)(=O)NCCC3=CCCCC3)ccc2F)cc1F,-2,3,10*,25*,0
CC(=O)Nc1sc2c(c1-c1nc3ccccc3s1)CCCNC2,30,34*,-13,-18,.
O=C(c1ccccc1Cl)N1CCC(Oc2cccnc2)CC1,2,-1,-5,-8,0
Cn1c2c(c(=O)n(C)c1=O)C(C(F)(F)F)(C(F)(F)F)N=C(c1ccccc1Cl)N2,4,3,-1,-1,0
O=S1(=O)N[C@H](Cc2ccccc2)COc2cc(N3CCCC3)ccc21,2,-3,-1,2,1
CCN(CC)C(=O)CC[C@H]1CC[C@]2(CCCN(C(=O)c3ccc4ccccc4n3)C2)O1,1,-10,-3,-4,0
Cc1ccccc1OCC(=O)Nc1sc(C(=O)Nc2cccc(C)c2C)c(C)c1C#N,56*,-9,.,.,.
Oc1ccc(C2N=C(c3ccccc3)NC(c3ccccc3)=N2)cc1,27,34*,-2,-10,0
COCCn1c(SCC(=O)NC(=O)NC(C)C)nc2ccccc21,42*,-3,-5,5,0
C#CCN(C[C@@H]1[C@@H](OC(=O)Nc2cccs2)[C@@H](OC(=O)Nc2cccs2)C[C@H](C(=O)OC)[C@@H]1C(=O)OC)S(=O)(=O)c1ccc(C)cc1,2,5,6,17,0
CC(=O)C[C@@H](O)CC(=O)[C@H]1OC(=O)CC/C=C\Cc2ccccc21,5,4,-2,-5,0
C=c1[nH]cc(C(C)c2c(C)n(C)c3ccccc23)/c1=C/C (configuration not stated),-2,-5,-8,-24,0
Cc1c(NS(=O)(=O)c2cccc(C(=O)OCC(=O)c3ccc(Cl)cc3)c2)c(=O)n(-c2ccccc2)n1C,61*,-2,-1,-5,1
CC(NC(=O)Cc1cccs1)c1ccccc1 (configuration not stated),4,1,0,-4,0
CCC(=O)NC(=S)NNC(=O)c1ccc(O)cc1,1,85*,-2,-6,-1
Cc1nn(-c2ccccc2)c(=O)c2ccccc12,-1,-4,-5,0,0
CCCC(=O)Nc1ccc(S(=O)(=O)N2CCCC2)cc1,3,9,2,6,0
O=[N+]([O-])c1c(Nc2cccc(O)c2)cc(Cl)c2nonc12,14,37*,0,2,0
O=C(Oc1oc(-c2ccco2)nc1C=Nc1ccc(Cl)cc1)c1ccco1,44*,1,2,12,0
Cc1ccnc(Nc2nc(-c3c(C)nc4sccn34)cs2)c1,32,37*,1,-14,1
COc1cccc(-n2c(SCC(=O)Nc3cc(C)on3)nc3c([nH]c4ccccc43)c2=O)c1,80*,-3,-2,-5,-1
SMILES,NPR1 activator,GC-B act,ADAM17 inh,ADAM10 inh,KLK7 zymogen act
Cc1ccccc1CS(=O)(=O)c1ncc(Cl)c(C(=O)Nc2ccc(F)cc2)n1,42*,10,-3,-1,0
O=C(Cc1ccc(-n2c(=O)c3ccccc3n(Cc3ccccc3Cl)c2=O)cc1)NCC1CCCO1 (configuration not stated),53*,62*,-12,-17,0
CN(C(=O)c1ccc2c(c1)OCCO2)c1c(N)n(Cc2ccccc2)c(=O)[nH]c1=O,5,1,-1,-2,0
c1csc(CNc2ncnc3ccc(-c4ccc5c(c4)OCO5)cc23)c1,2,32*!,-13,-57,-1
Cc1cc(=O)oc2cc(OC(C)C(=O)O)c(Cl)cc12 (configuration not stated),3,0,-90,-271,0
CCN(CC)C(=O)C1CCCN(C(=O)Nc2ccc3nsnc3c2)C1 (configuration not stated),0,-8,-113,-431,19*
N#Cc1cccc(-c2nnc(SCc3ccccc3C#N)o2)c1,35,38*,-4,-6,0
C#CCN1CC(N(C)CCOC(=O)CC2C=CCC2)CS1(=O)=O (configuration not stated),2,5,-4,-10,0
COC(=O)C1CN(C2CCCC2)CCS(=O)(=O)N1Cc1ccc(Cl)cc1 (configuration not stated),0,0,-6,-9,1
O=C(CCc1[nH]c2ccccc2c1Sc1ccccc1)NCCO,43*,16,0,9,0
CCOc1ccc(-n2c(SCC(=O)c3ccc4ccccc4c3)nnc2-c2ccco2)cc1,-2,2,2,6,0
Cc1ccc(Cn2cc(CN3[C@@H](Cc4ccccc4)COc4cc(Br)ccc4S3(=O)=O)nn2)cc1,-1,9,1,-3,0
CCN1C(=O)[C@H]2[C@@H](c3ccc(-c4ccc(F)cc4)c(OC)c3)N3CCCC[C@@]3(C(=O)OC)[C@H]2C1=O,-3,-2,8.6*,7,0
COc1ccc(Cn2c(=O)n(Cc3ccco3)c(=N)c3c4c(sc32)COC(C)(C)C4)cc1,56*,56*,0,-3,-1
COc1ccccc1CNC(=O)c1cc(S(=O)(=O)N2CCCC2)cn1C,0,37*,-6,-16,0
Oc1ccc(Cl)cc1-c1cc(-c2ccccc2Cl)[nH]n1,4,-2,3,5,0
COc1ccc(OC)c(CN2C(=O)CSCCC2(C)c2nnnn2C2CCCC2)c1 (configuration not stated),-4,0,-5,-4,0
O=C(COC(=O)c1ccc(S(=O)(=O)N2CCCC2)cc1)Nc1ccccc1,0,-3,2,2,0
C=CCN1[C@H](C#N)[C@@H](c2ccc(C#Cc3cccc(OC)c3)cc2)[C@H]1CO,5,5,-3,-14,0
Cc1cc(Nc2cc(Cl)cc(Cl)c2)cc(=O)n1-c1cc(Cl)cc(Cl)c1,21,28*,0,-1,0
